Laboratory results taken from PubChem BioAssay (Tox21).
Inconclusive results are not listed. The source made the active and inactive calls. Unless noted, calls come from the whole dose curve; as a rule, active = well fitted curve in the direction sought with a large enough effect in the repeat runs; inconclusive = weak or mixed curves; inactive = no such curve, though single readings can be large; an effect the other way counts as inactive or inconclusive.

How the values were obtained:
[1] = target: Thyrotropin receptor (Homo sapiens) (UniProt P16473); test: qHTS assay to identify small molecule antagonists of the thyroid stimulating hormone receptor (TSHR) signaling pathway (AID 1259385; calls by dose curve; note: nearly all actives have a fitted effect of over 20% in size)
Thyrotropin receptor (Homo sapiens), sequence (P16473 whole entry, looked up): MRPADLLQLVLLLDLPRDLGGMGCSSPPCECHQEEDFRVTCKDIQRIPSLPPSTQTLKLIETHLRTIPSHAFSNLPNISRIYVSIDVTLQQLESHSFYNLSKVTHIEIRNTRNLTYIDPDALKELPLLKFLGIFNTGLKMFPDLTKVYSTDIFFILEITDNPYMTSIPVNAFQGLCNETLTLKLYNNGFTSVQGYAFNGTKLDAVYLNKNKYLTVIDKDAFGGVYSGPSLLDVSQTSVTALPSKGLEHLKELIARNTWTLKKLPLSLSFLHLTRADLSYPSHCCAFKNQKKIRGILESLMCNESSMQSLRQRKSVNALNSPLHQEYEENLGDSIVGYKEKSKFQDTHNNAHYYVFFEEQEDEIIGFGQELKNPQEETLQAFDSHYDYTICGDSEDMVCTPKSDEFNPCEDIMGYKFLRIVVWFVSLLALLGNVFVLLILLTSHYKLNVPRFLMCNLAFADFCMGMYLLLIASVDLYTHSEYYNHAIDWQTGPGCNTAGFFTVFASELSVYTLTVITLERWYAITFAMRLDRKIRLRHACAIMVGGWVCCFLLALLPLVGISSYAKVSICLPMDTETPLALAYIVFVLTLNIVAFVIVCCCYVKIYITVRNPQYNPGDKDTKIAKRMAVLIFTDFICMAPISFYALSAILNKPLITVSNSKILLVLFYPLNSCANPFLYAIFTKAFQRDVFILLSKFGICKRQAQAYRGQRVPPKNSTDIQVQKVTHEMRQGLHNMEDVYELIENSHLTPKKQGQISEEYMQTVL
In short: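 Antagonist mode: compound-treated TSHR-expressing HEK293 cells were stimulated with 1.5 ng/mL TSH (final) in presence of Ro20-1724 for 30 min at RT. HTRF cAMP detection after 1 h; each compound tested at 15 concentrations, triplicate.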

[2] = qHTS assay to identify small molecule agonists of the estrogen receptor alpha (ER-alpha) signaling pathway in the presence of an antagonist - cell viability counter screen (AID 1259386);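 note: series mostly up to about 92 µM; cells exposed to compounds for 22 h at 37 °C before the viability read; nearly all actives have a fitted effect of over 30% in size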
In short: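 Cytotoxicity was measured in parallel with the ERE-luciferase agonist screen, in the same wells. The cells were VM7Luc4E2, which endogenously express ER-alpha, and treatment was with compounds plus 10.0nM ICI-182,780 for 22hr.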

[3] = target: Progesterone receptor (Homo sapiens) (UniProt P06401); test: qHTS assay to identify small molecule antagonists of the progesterone receptor (PR) signaling pathway (AID 1346795; active = well fitted inhibition curve with a large enough effect in the signal ratio in the repeat runs, not every such curve was filed as active; the % refers to the signal ratio)
Progesterone receptor (Homo sapiens), sequence (P06401 whole entry, looked up): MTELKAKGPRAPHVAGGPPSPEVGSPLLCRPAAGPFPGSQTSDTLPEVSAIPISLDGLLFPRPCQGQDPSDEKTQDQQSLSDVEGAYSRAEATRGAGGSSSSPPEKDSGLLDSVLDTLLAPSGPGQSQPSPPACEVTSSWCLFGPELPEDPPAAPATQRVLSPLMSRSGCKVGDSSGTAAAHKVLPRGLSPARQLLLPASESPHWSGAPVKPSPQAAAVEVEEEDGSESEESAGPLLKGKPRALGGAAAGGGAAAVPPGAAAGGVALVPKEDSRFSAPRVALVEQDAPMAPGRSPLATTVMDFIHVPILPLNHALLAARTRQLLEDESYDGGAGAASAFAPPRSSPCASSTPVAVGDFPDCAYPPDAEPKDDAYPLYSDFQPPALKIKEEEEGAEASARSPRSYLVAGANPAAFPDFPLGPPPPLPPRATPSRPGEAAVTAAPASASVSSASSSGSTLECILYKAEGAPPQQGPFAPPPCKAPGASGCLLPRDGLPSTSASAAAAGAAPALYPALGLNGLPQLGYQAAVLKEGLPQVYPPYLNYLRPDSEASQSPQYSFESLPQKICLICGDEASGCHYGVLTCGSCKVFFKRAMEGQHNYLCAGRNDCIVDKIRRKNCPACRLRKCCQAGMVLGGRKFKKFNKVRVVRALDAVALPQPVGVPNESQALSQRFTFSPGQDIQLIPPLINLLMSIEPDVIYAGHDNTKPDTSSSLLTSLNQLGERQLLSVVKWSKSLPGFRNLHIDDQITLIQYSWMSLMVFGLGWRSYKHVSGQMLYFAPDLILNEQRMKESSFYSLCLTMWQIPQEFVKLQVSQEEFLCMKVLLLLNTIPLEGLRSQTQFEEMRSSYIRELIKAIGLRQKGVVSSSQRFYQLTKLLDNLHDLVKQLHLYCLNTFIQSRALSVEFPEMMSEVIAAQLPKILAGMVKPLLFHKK
In short: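 PR-UAS-bla HEK293T cells carrying a UAS-driven beta-lactamase reporter were plated in medium with 2% charcoal-stripped FBS and rested 6 hr at 37C. Compounds were added with 1 nM R5020 (final) for 16 hr, then FRET substrate loaded 2 hr at room temperature.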

[4] = qHTS assay to identify small molecule antagonists of the progesterone receptor (PR) signaling pathway - cell viability counter screen (AID 1346798); note: series mostly up to about 92 µM; nearly all actives have a fitted effect of over 50% in size
In short: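 PR-UAS-bla HEK293T cells in medium with 2% charcoal-stripped FBS were treated with compounds plus R5020 for 16 hr at 37C. Cell viability was then read by CellTiter-Glo luminescence after 30 min at room temperature in the same wells.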

[5] = qHTS assay to identify small molecule agonists of the progesterone receptor (PR) signaling pathway - cell viability counter screen (AID 1346799; calls by dose curve; note: nearly all actives have a fitted effect of over 45% in size)
In short: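 PR-UAS-bla HEK293T cells, 3,000 per well in medium with 2% charcoal-stripped FBS, were preincubated 6 hr at 37C, then exposed to compounds for 16 hr; viability was read as CellTiter-Glo luminescence after 30 min at room temperature.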

[6] = qHTS assay to identify small molecule antagonists of the TGF-beta/Smad signaling pathway - cell viability counter screen (AID 1346824); note: nearly all actives have a fitted effect of over 50% in size
In short: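 Cytotoxicity counter-screen run in the same wells as the beta-lactamase Smad reporter read: CellTiter-Glo luminescence after 30 min at room temperature. HEK 293T SBE-bla cells had 5 hr compound exposure at 37 C with TGF-beta1 (0.25 ng/mL stock).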

[7] = qHTS assay to identify small molecule agonists of the TGF-beta/Smad signaling pathway - cell viability counter screen (AID 1346829); note: top concentration of the series differs between compounds; nearly all actives have a fitted effect of over 45% in size
In short: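 Tox21 qHTS format: SBE-bla HEK 293T cells treated with DMSO-dissolved compounds for 5 hr; CellTiter-Glo luminescence after 30 min at room temperature.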

[8] = qHTS assay to identify small molecule agonists of the TGF-beta/Smad signaling pathway (AID 1346859; active = well fitted activation curve with a large enough effect in the signal ratio in the repeat runs, not every such curve was filed as active; the % refers to the signal ratio; note: series mostly up to about 77 µM)
In short: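 HEK 293T cells stably carrying a beta-lactamase reporter driven by the Smad binding element were seeded overnight, exposed to DMSO-dissolved compounds for 5 hr at 37 C, 5% CO2, then loaded with FRET substrate for 2 hr at room temperature.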

[9] = target: Thyrotropin-releasing hormone receptor (Homo sapiens) (UniProt P34981); test: qHTS assay to identify small molecule antagonists of the thyrotropin-releasing hormone receptor (TRHR) signaling pathway (AID 1346877; active = well fitted inhibition curve with a large enough effect in the repeat runs, not every such curve was filed as active; note: series mostly up to about 51 µM)
Thyrotropin-releasing hormone receptor (Homo sapiens), sequence (P34981 whole entry, looked up): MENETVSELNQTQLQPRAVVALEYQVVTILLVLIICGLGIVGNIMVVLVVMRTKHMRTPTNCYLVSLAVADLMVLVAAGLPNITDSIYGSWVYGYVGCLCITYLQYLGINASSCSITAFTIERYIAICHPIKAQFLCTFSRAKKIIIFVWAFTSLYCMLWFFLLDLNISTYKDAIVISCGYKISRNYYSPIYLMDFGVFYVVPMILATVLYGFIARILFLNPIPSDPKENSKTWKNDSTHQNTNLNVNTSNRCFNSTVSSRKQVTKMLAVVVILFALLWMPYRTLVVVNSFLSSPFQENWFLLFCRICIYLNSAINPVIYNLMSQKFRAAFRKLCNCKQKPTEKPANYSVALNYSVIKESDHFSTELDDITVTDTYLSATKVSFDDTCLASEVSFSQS
In short: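 Antagonism is measured as suppression of the calcium response to 1 nM TRH in TRHR-HEK293 cells that have been dye-loaded for 2 h at 37 °C after overnight plating. Each compound is tested at 15 concentrations in triplicate.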

[10] = target: Thyrotropin-releasing hormone receptor (Homo sapiens) (UniProt P34981); test: qHTS assay to identify small molecule agonists of the thyrotropin-releasing hormone receptor (TRHR) signaling pathway (AID 1346891; calls by dose curve; note: series mostly up to about 58 µM)
In short: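 TRHR-expressing HEK293 cells were plated 18 h at 37 °C/5% CO2, loaded with calcium dye 2 h at 37 °C, then given compound in DMSO; fluorescence was read kinetically for 3 min at 1 s intervals.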

[11] = Human pregnane X receptor (PXR) small molecule agonists, qHTS cell viability counter screen (AID 1346977); note: nearly all actives have a fitted effect of over 50% in size
In short: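 PXR-Luc HepG2 cells in medium with 5% charcoal-stripped FBS were pre-incubated 5hr, then exposed to compounds for 24hr at 37C. Viability was read in the same wells by CellTiter-Fluor fluorescence, reagent added after 23hr with a 1hr incubation.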

[12] = Caspase-3/7 induction in HepG2 cells by small molecules, qHTS assay (AID 1346978); note: nearly all actives have a fitted effect of over 15% in size
In short: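 Caspase-3/7 induction was measured by Caspase-Glo 3/7 luminescence (30 min, room temperature) after a 17 hr compound exposure of wild-type HepG2 cells seeded at 2,000 per well and pre-incubated 5 hr.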

[13] = Caspase-3/7 induction in CHO-K1 cells by small molecules, qHTS cell viability counter screen (AID 1346979); note: nearly all actives have a fitted effect of over 35% in size
In short: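 Wild-type CHO-K1 cells were seeded at 1,500 per well, rested 5hr at 37 C, then exposed to compounds in DMSO. After 16hr, CellTiter-Fluor reagent was added and fluorescence read 1hr later as the viability measure.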

[14] = Caspase-3/7 induction in CHO-K1 cells by small molecules, qHTS assay (AID 1346980); note: nearly all actives have a fitted effect of over 15% in size
In short: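 Luminescent Caspase-Glo 3/7 read (30min, room temperature) quantified apoptosis induction. Cells were wild-type CHO-K1, treated with compound for 17hr at 37 C and 5% CO2.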

[15] = Caspase-3/7 induction in HepG2 cells by small molecules, qHTS cell viability counter screen (AID 1346981); note: series mostly up to about 92 µM; nearly all actives have a fitted effect of over 30% in size
In short: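 Cell viability is measured as a cytotoxicity counter screen alongside the Caspase-Glo 3/7 readout in identical wells. Wild-type HepG2 cells are treated with test compounds for 16 hr at 37 C before CellTiter-Fluor addition and a 1-hr incubation.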

[16] = target: Nuclear receptor subfamily 1 group I member 2 (Homo sapiens) (UniProt O75469); test: Human pregnane X receptor (PXR) small molecule agonists, qHTS assay (AID 1346982); note: nearly all actives have a fitted effect of over 35% in size
Nuclear receptor subfamily 1 group I member 2 (Homo sapiens), sequence (O75469 whole entry, looked up): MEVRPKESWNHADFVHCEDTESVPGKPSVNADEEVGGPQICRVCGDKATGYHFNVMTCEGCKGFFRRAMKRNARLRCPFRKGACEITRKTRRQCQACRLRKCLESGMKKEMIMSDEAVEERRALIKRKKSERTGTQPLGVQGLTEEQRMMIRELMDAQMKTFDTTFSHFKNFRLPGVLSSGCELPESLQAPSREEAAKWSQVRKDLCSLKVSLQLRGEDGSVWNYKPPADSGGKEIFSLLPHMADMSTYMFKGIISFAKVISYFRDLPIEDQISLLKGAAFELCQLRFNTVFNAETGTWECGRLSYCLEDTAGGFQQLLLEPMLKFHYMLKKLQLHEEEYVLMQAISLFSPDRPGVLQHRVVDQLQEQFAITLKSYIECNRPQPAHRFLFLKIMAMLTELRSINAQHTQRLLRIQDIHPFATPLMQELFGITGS
In short: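 Cells: HepG2 stably carrying PXR-Luc. Medium held 5% charcoal-stripped FBS. Compounds in DMSO added after 5 hr plating, incubated 24 hr, then luminescence quantified with ONE-Glo.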

[17] = target: Nuclear receptor subfamily 1 group I member 2 (Rattus norvegicus) (UniProt Q9R1A7); test: Rat pregnane X receptor (rPXR) activation by small molecules, qHTS assay (AID 1346983); settings: rPXR luciferase reporter cells, One-Glo luminescence, 24 h; max activation: stronger effect = higher value; note: nearly all actives have a fitted effect of over 20% in size
Nuclear receptor subfamily 1 group I member 2 (Rattus norvegicus), sequence (Q9R1A7 whole entry, looked up): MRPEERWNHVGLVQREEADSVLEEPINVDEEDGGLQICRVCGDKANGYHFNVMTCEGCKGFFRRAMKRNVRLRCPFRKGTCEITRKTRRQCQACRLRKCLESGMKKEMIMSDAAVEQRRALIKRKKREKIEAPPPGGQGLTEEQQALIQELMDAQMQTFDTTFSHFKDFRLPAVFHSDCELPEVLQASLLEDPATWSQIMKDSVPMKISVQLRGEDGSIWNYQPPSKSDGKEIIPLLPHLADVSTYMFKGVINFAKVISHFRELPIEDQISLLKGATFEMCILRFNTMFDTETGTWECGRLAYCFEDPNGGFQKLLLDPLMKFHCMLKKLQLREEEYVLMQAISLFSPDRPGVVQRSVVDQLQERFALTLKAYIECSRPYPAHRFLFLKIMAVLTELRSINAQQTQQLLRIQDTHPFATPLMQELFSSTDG
In short: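 Luminescent readout (One-Glo luciferase, 30 min room temperature) followed 24 hr compound treatment at 37 C of rPXR cells plated 2,000 per well and preincubated 5hr; qHTS format with compounds delivered in DMSO.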

[18] = target: Nuclear receptor subfamily 1 group I member 2 (Homo sapiens) (UniProt O75469); test: Human pregnane X receptor (PXR) activation by small molecules, qHTS assay (AID 1346985); note: nearly all actives have a fitted effect of over 40% in size
In short: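 DPX-2 cells (HepG2 co-transfected with a PXR response element and a CYP3A4-promoter luciferase construct) were seeded at 2,000 per well, rested 5 hr at 37C, then exposed to DMSO-dissolved compounds for 24 hr. Activation was read as luciferase luminescence.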

[19] = target: Nuclear receptor subfamily 1 group I member 2 (Homo sapiens) (UniProt O75469); test: CYP3A4 induction through human pregnane X receptor (PXR) by small molecules, qHTS assay (AID 1346984); note: nearly all actives have a fitted effect of over 40% in size
In short: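 Quantitative HTS in DPX-2 cells, i.e. HepG2 transfected with PXR response element and CYP3A4-promoter luciferase. Compounds in DMSO incubated 24hr at 37C; then P450-Glo CYP3A4 substrate, 3uM final, 3hr; One-Glo luminescence.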

[20] = target: Progesterone receptor (Homo sapiens) (UniProt P06401); test: qHTS assay to identify small molecule agonists of the progesterone receptor (PR) signaling pathway (AID 1346784; calls by dose curve; note: nearly all actives have a fitted effect of over 30% in size)
In short: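 PR-UAS-bla HEK 293T cells carrying a UAS-driven beta-lactamase reporter were seeded in medium with 2% charcoal-stripped FBS, preincubated 6 hr at 37C, then exposed to compounds in DMSO for 16 hr; agonism was read by LiveBLAzer B/G FRET fluorescence.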
% is set by controls: 0 for no effect and ±100 for the full control effect.

CC(C)(C)S
inactive: Potency [1] | Potency [2] | Potency [3] | Potency [4] | Potency [5] | outcome [6] | Potency [7] | Potency [8] | outcome [9] | outcome [10] | Potency [11] | Potency [12] | Potency [13] | outcome [14] | Potency [15] | Potency [16]

CCSC(=O)N(CC)CC
inactive: Potency [1] | Potency [2] | Potency [3] | Potency [4] | Potency [5] | Potency [7] | Potency [8] | outcome [9] | outcome [10] | Potency [11] | Potency [12] | Potency [13] | outcome [14] | Potency [15] | Potency [16]

CC(C)C1CCC(C(=O)N[C@H](Cc2ccccc2)C(=O)O)CC1 (some centres undefined)
inactive: Potency [1] | Potency [2] | Potency [3] | Potency [4] | Potency [5] | outcome [6] | Potency [7] | Potency [8] | Potency [11] | Potency [12] | outcome [14] | Potency [15] | Potency [16] | max activation [17] -2.46% | Potency [18]

O=P(O)(O)Oc1ccccc1
inactive: Potency [1] | Potency [2] | Potency [3] | Potency [4] | Potency [5] | outcome [6] | Potency [7] | Potency [8] | outcome [9] | outcome [10] | Potency [11] | Potency [12] | outcome [14] | Potency [16]

CCCCCCCC/C=C\CCCCCCCC(=O)OCCO
inactive: Potency [1] | Potency [2] | Potency [3] | Potency [4] | Potency [5] | outcome [6] | Potency [7] | Potency [8] | outcome [9] | outcome [10] | Potency [11] | Potency [12] | Potency [13] | outcome [14] | Potency [15]

O=C1[C@@H]2[C@H]3CC[C@H](C3)[C@@H]2C(=O)N1CCCCN1CCN(c2ncccn2)CC1
inactive: Potency [1] | Potency [2] | Potency [3] | Potency [4] | Potency [5] | outcome [6] | Potency [7] | Potency [8] | Potency [11] | Potency [12] | Potency [13] | outcome [14] | Potency [15] | Potency [16]

O=C(O)CCCc1c[nH]c2ccccc12
inactive: Potency [1] | Potency [2] | Potency [3] | Potency [4] | Potency [5] | Potency [7] | outcome [9] | outcome [10] | Potency [11] | Potency [12] | outcome [14] | Potency [16]

CC(=O)NCCO
inactive: Potency [1] | Potency [2] | Potency [3] | Potency [4] | Potency [5] | outcome [6] | Potency [7] | Potency [8] | Potency [11] | Potency [12] | Potency [13] | outcome [14] | Potency [16]

CC(C)CC(O)CC(C)C
inactive: Potency [1] | Potency [2] | Potency [3] | Potency [4] | Potency [5] | outcome [6] | Potency [8] | outcome [9] | outcome [10] | Potency [11] | Potency [12] | Potency [13] | outcome [14] | Potency [15] | Potency [16]

Nc1c(Cl)cc(Cl)cc1[N+](=O)[O-]
inactive: Potency [1] | Potency [2] | Potency [3] | Potency [4] | Potency [5] | outcome [6] | Potency [8] | outcome [9] | outcome [10] | Potency [11] | Potency [12] | Potency [13] | outcome [14] | Potency [15] | Potency [16]

O=C(O)CNC(=O)c1ccccc1I
inactive: Potency [1] | Potency [2] | Potency [3] | Potency [4] | Potency [5] | Potency [8] | Potency [11] | Potency [12] | Potency [13] | outcome [14] | Potency [15] | Potency [16] | max activation [17] 0.066% | Potency [19] | Potency [18]

CC(=O)C(C)=O
inactive: Potency [1] | Potency [2] | Potency [20] | Potency [5] | outcome [6] | Potency [7] | Potency [8] | Potency [11] | Potency [12] | Potency [13] | outcome [14] | Potency [15] | Potency [16]

CC12CC3CC(C)(C1)CC(N)(C3)C2
inactive: Potency [1] | Potency [2] | Potency [3] | Potency [4] | Potency [5] | Potency [7] | Potency [8] | Potency [12] | Potency [13] | outcome [14] | Potency [15] | Potency [16]
